Screening results (PubChem)
In the library only some 1.5% were active in any assay of this set; here they are far more common.
Mtb MbtI inh – MbtI salicylate synthase inhibition; inhibition, % (test concentration not listed); purified MbtI enzyme, fluorescence intensity read-out; 100,000 compounds, 0.89% hits; in the data active = inhibition mostly above about 56%, no sharp cut-off; inactive = mostly below about 77%
Target sequence (P9WFX0 whole entry, looked up): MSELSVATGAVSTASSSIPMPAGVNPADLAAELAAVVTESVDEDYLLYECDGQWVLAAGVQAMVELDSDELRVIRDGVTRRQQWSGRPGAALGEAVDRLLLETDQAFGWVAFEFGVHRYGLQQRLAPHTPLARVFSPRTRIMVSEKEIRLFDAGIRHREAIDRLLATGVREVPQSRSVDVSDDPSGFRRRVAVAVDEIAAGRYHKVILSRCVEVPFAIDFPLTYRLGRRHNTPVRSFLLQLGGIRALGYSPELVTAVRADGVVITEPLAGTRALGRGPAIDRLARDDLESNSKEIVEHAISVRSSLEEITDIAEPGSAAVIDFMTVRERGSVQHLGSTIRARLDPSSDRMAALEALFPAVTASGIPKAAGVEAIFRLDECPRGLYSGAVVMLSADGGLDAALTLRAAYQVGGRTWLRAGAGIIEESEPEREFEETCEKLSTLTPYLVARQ
PV pol inh – poliovirus RNA polymerase inhibition | P03300 | poliovirus polymerase elongation, fluorescence polarization; active compounds read low | % elongation, % (compound at 16.7 µg/mL) | 150,000 compounds, 0.66% hits; in the data active = % elongation below about 90%
AID504770 – E. coli YBA685 growth inhibition, screen for V. cholerae RctB inhibitors; E. coli YBA685 rctB-dependent plasmid, OD600 growth, 3 h; active compounds read low; z-score (no concentration beside the values); 130,000 compounds, 0.27% hits; AID 504770; in the data active = z-score below about -2, passing the limit was not always enough
MenB inh – blocks the Mycobacterium tuberculosis MenB enzyme; 100,000 compounds, 0.43% hits; P9WNP5; AID 540299; inhibition, % (concentration not given with the values); MenB enzyme assay, absorbance read-out; in the data active = inhibition above about 21%, passing the limit was not always enough
* = called active by the depositor; i = inactive; x = no result given.

SMILES	Mtb MbtI inh	PV pol inh	AID504770	MenB inh
CCC(=O)n1nc(-c2ccco2)nc1SC	54*	99	2	8
COC(=O)c1sc2nc3ccccc3cc2c1N	1	90	0.85	-1
N#Cc1c(Cl)nc(Cl)c(Cl)c1Cl	72	76*	-3.5*	0
CCOc1cc(CO)cc(Br)c1OCc1ccc(C(=O)O)cc1	1	100	-0.1	-5
Fc1ccc(/C=N/c2nnc3nc[nH]n23)cc1	x	88*	-0.7	-4
COC(=O)CC1(O)c2ccccc2C(=O)N1Cc1ccccc1 (stereo not given)	x	x	-0.6	x
COc1ccc(C(=O)Nc2ccccc2C(=O)NC(C(=O)NCc2ccco2)C(C)C)cc1 (stereo not given)	-36	101	0	30*
O=C(CSc1ccc2nc(-c3ccccc3)cn2n1)Nc1ccccc1	x	87*	x	x
CCC(=O)C12CC3CC(CC(C3)C1)C2	-2	100	-0.45	-2
CC(=O)Nc1ccc(NC(=O)CC2(CC(=O)O)CCCC2)cc1	x	x	-0.45	x
COc1cccc(CNC(=O)Nc2cn(CC(C)C)c(=O)c3ccccc23)c1	x	31*	x	x
CCn1cc(C(=O)O)c(=O)c2cc(F)c(N3CCN(C(C)=O)CC3)cc21	107	109	-3*	-10
O=C(Nc1ccc(N2CCOCC2)cc1)C1=NCCN1	-7	63*	-0.55	-18
COc1cccc(N2C(=O)CN=C2Nc2nc(C)cc(C)n2)c1	x	107	1.2	-8
O=C(NCCc1ccc(Cl)cc1)c1ccc(-n2cnnn2)cc1	26	106	1.7	4
COc1ccc(C(=S)N2CCCC2)cc1OC	6	101	0.15	1
O=C1CCCCCN1Cc1n[nH]c(=S)o1	74*	82*	-0.5	-28
O=C(NCc1ccco1)C(=S)NCc1ccccc1	68*	99	-0.2	-7
O=c1cc(-n2ccc(C(F)(F)F)n2)oc2ccccc12	x	x	-0.55	x
CSc1nnc(NC(=O)c2ccco2)s1	x	x	-1.1	x
O=C(CC(c1cccs1)N1Cc2ccccc2C1=O)NCc1ccc(CN2CCOCC2)o1 (stereo not given)	-11	102	-0.25	-2
Cc1nc2c3ccccc3nc(NNC(=O)CCC(=O)N3CCN(c4ccccc4F)CC3)n2n1	x	92	x	x
O=C(Nc1ccc(-c2nc3cc(Cl)ccc3o2)cc1)c1cc2ccccc2o1	x	49*	x	x
CC(C)Cc1nn2c(=O)cc(COC(=O)c3ccc4c(c3)OCO4)nc2s1	x	73*	x	x
CC1(C)Nc2ccccc2C(=O)N1c1ccccc1	90	102	0.75	43*
SMILES	Mtb MbtI inh	PV pol inh	AID504770	MenB inh
N#Cc1c(=O)n(O)c2ccccc2[n+]1[O-]	18	78	-4.3*	-106
Cc1ccc(C)c(-n2nnnc2SCC(=O)OC(C)c2nc3sc(C)c(C)c3c(=O)[nH]2)c1 (stereo not given)	-7	100	-0.05	-16
COC1(NS(=O)(=O)c2ccc(C)cc2)C(C)=CC(=O)C=C1C	94*	x	0.45	x
CCOc1cc(CNCC(c2ccc(OC)cc2)N2CCCCC2)ccc1OC(C)C(=O)N(C)C (stereo not given)	-11	99	0.6	49*
COc1ccc(CN(CC(=O)NC2CCCC2)C(=O)Cn2nnc(-c3ccc(OC)cc3)n2)cc1	2	102	0.75	33*
O=C(Sc1nc2ccccc2o1)c1ccccc1	95*	100	-1.4	-50
C=CCN(CC=C)Cn1nc(Nc2ccccc2F)sc1=S	99*	107	0.35	3
Cc1ccc(CN(C(=O)NC2CCCC2)C2CCN(Cc3ccccc3)CC2)o1	-9	102	0.6	1
COc1ccc(Cl)cc1-n1nnc(-c2nc(-c3ccccc3)no2)c1C	x	102	x	x
Cc1cccc(NC(=S)N2CCCCC2C(N)=O)c1 (stereo not given)	58*	97	0	5
N#Cc1ccc(-c2ccccc2)[nH]c1=O	i	100	-0.9	-22
CC(C)CNS(=O)(=O)c1ccc2nc(NC(=O)c3ccccn3)sc2c1	68*	107	1.8	-89
COC(=O)C1(C(=O)OC)CC=CC1	-10	104	-1.7	x
CCOC(=O)c1ccc(NC(=O)c2cnc3c(-c4ccc(F)cc4)c(C)nn3c2C)cc1	x	51*	x	x
Cc1ccc(CN(C)C(=O)c2cccc(N(C)C)c2)o1	-15	101	0.05	-4
Cc1nc(C(F)(F)F)ccc1C(=O)NCc1ccccc1	x	x	1.1	x
CCOC(=O)C1CCCN(Cn2nnn(-c3ccc(OC)cc3)c2=S)C1 (stereo not given)	63*	79*	0.55	11
CC(C)Cn1c(=O)c2sccc2n2c(=S)sc(-c3ccccc3)c12	68*	95	-1	-11
CCOc1ccc(NC(=O)Cn2c(=O)n(CC(=O)NCCc3ccccc3)c(=O)c3sccc32)cc1	x	81*	x	x
CN(C(=O)Cc1ccc(Br)cc1)c1ccccc1	-12	98	-0.9	-32
CCC(=O)Nc1ccc(S(=O)(=O)N(C)C2CCCCC2)cc1	-2	99	-0.15	-25
CC(=O)c1cccc(NC(=O)c2oc3c(c2C)-c2nn(Cc4ccc(Cl)cc4)cc2CC3)c1	x	93	x	x
COCCNC(=O)CCC(=O)NNc1nc2ccccc2c2nc(C)nn12	x	30*	x	x
O=C(NCc1ccco1)C(c1ccccc1)N(Cc1ccco1)C(=O)Cn1nnc2ccccc21 (stereo not given)	1	102	-0.5	34*
NC(=S)N1CCCC1	-3	97	0.15	-16
SMILES	Mtb MbtI inh	PV pol inh	AID504770	MenB inh
O=C(O)c1nc(-c2ccccc2)cc(-c2ccccc2)n1	15	100	0.65	35*
O=S(=O)(NC1=NCCS1)c1ccc(N=NN2CCCCC2)cc1	-15	102	-1.3	-12
S=C(c1ccc(-c2ccccc2)o1)N1CCN(c2ccccc2)CC1	92*	68*	-0.45	2
COc1ccccc1N=C=S	-7	99	-1.2	-8
CN(C)CCN(C(=O)Cc1ccccc1)c1nc2cc3c(cc2s1)OCCO3	11	101	-2.3*	-29
CCC(=O)n1nc(-c2ccco2)nc1SCc1ccccc1	-10	101	-1.2	-6
C=CCn1c(C(C)Oc2ccc(Cl)cc2)n[nH]c1=S (stereo not given)	65*	102	1.9	-14
CC1SC(c2ccccc2)NC1=O (stereo not given)	91*	100	2	-128
Cc1ccccc1NC(=O)N1CCCC(c2nc(-c3ccc(F)cc3)no2)C1 (stereo not given)	2	103	1.2	29*
CC(C)Cn1cc(NC(=O)Nc2cccc(C(F)(F)F)c2)c2ccccc2c1=O	x	70*	x	x
C=C1c2cccc(O)c2C(O)=C2C(=O)[C@]3(O)C(O)=C(C(N)=O)C(=O)[C@@H](N(C)C)[C@@H]3[C@@H](O)[C@H]12	-1	100	-3.4*	5
Clc1nsc2ccccc12	96	x	-0.9	-42
Cc1cc(N2CCN(C)CC2)nc2ccc(NC(=S)N(C)C3CCCCC3)cc12	8	100	0.4	-18
CCCNC(=O)c1cc(CC(C)C)on1	-8	102	0.3	3
COc1ccc(Cl)cc1NC1=NC2CS(=O)(=O)CC2S1 (stereo not given)	63*	99	0.2	-17
Cc1[nH]c2ccccc2c1C(c1ccccn1)N1CCN(CCO)CC1 (stereo not given)	18	103	0	x
O=C1C2CN3CCN(C2)CC1(c1ccccc1)C3	0	x	1.8	x
CN(C)CCN1C(=O)c2oc3ccc(F)cc3c(=O)c2C1c1cccs1 (stereo not given)	-53	101	-1.1	1
